Compound activity (PubChem)
IkB sig inh: suppresses IkB signaling in ABC-DLBCL reporter cells; ABC-DLBCL IkBa-CBG/CBR dual luciferase ratio, 4 h; response scale: scaled: untreated 0%, proteasome inhibitor 100%; Potency, µM (doses to about 57.1 µM), for inactives: at the top dose IkBa stabilization activation; 0.04% of 110,000 active; AID 445; active means well fitted curve in the direction sought with a large enough effect in the signal ratio, not every such curve was filed as active; inconclusive means small, poorly fitted or top-dose-only effect, or a change in a side signal; the % refers to the signal ratio;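 further: the direction sought is a rising ratio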
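Curves were fitted separately to fusion (green), unfused (red) and ratio luminescence, then classed by r2, magnitude and activity. Cells: OCI-Ly3, 4 h compound plus doxycycline at 37C; 10 uM MG-132 defined full response.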
p53ts 32C kill: kills p53ts cells at the permissive temperature; H1299-p53A138V at 32C, ATP luminescence viability, 24 h; Potency, µM (titrated, usually from 46.1 µM), without a hit: at the top dose activity change, negative = cytotoxicity, most hits filed as cytotoxic; 0.93% of 130,000 active;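 further: 0% = DMSO and -100% = full killing by reference compound; nearly all actives have a fitted effect of over 55% in size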
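Viability by ATPlite luminescence after 24 h compound treatment (up to 46 uM) at the permissive 32C. Cells are H1299 carrying p53 A138V. Scale runs from DMSO basal to 100 uM tamoxifen as full kill; AC50 from Hill fits.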
p53ts 39C tox: cytotoxicity in p53ts cells at nonpermissive temperature. H1299-p53A138V viability at 39C, ATP luminescence, 24 h. Potency, µM (highest dose often 46.1 µM), inactives show at the highest dose activity change, negative = cell killing, hits mostly cytotoxic. 1.5% of 130,000 active. AID 902; further: on the % scale 0 is the no-effect control and ±100 the full control effect; nearly all actives have a fitted effect of over 55% in size
Imprint erasure: inducers of genomic imprint erasure in mouse ES cells; Potency, µM (highest dose often 60.7 µM), without a hit: at the top dose activity change, positive = activation, most hits filed as activators; 0.02% of 110,000 active; mouse ES Peg3-LacZ reporter, beta-gal luminescence, 40 h
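Readout: BetaGlo luminescence (5 min, room temp) for LacZ from the normally silent maternal Peg3 allele in female Peg3LacZ-Neo ES cells. Cells 300/well, 40 h, 37C, 5% CO2. Data normalized per plate to negative controls.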
An asterisk follows results filed as active; ! = a repeat was not active; [ ] = remark or other dose. Compounds with a hit are over-represented: about 1.7% of the library has one in this group of screens. Unless noted, the call rests on the fitted dose curve; in most records, active means well fitted curve in the direction sought with a large enough effect; inconclusive means small, poorly fitted or top-dose-only effect, or another doubt; inactive means no such curve, though single readings can be large; an effect the other way counts as inactive or inconclusive. Potency means the concentration at half of the fitted maximal effect.

How did COc1cccc(-c2cc(=O)c3cc(O)ccc3o2)c1 do in these assays?
IkB sig inh: -1.7%[11.4 µM]; p53ts 32C kill: inconclusive; p53ts 39C tox: 12.6µM*; Imprint erasure: -64.3%

Results for O=C(O)c1cccc(COc2ccccc2Cl)c1 ?
IkB sig inh: inconclusive; p53ts 32C kill: 10µM*; p53ts 39C tox: 12.6µM*; Imprint erasure: -95.9%

What do the screens show for `CC12C(=O)OC(=O)C1(C)C1CCC2O1` (centres undefined)?
p53ts 32C kill: 145.0%; p53ts 39C tox: 58.9%; Imprint erasure: -33.1%

What do the screens show for `Cc1ccc2oc(-c3ccccc3)c(O)c(=O)c2c1`?
IkB sig inh: 0.5%[11.4 µM]; p53ts 32C kill: -13.6%; p53ts 39C tox: -5.3%; Imprint erasure: -6.0%

Results for Cc1ccc(-c2nc(-c3ccccn3)no2)cc1 ?
p53ts 32C kill: 0.501µM*; p53ts 39C tox: 0.398µM*

Results for O=c1cc(-c2ccccc2)oc2cc(O)c(O)cc12 ?
p53ts 32C kill: 2.51µM*; p53ts 39C tox: 2µM*; Imprint erasure: -24.5%

What do the screens show for `CCC(=O)n1nc(-c2ccco2)nc1SCc1ccccc1`?
IkB sig inh: 2.1%; p53ts 32C kill: inconclusive; p53ts 39C tox: inconclusive; Imprint erasure: -7.1%

Results for COc1cccc(NC(=O)c2oc3ccccc3c2NC(=O)c2cc3ccccc3o2)c1 ?
IkB sig inh: inconclusive; p53ts 32C kill: -11.6%; p53ts 39C tox: inconclusive; Imprint erasure: -12.8%[10.9 µM]

What do the screens show for `CCCCCSc1nc2sc3c(c2c(=O)n1-c1ccc(OC)cc1)CCN(C(C)=O)C3`?
IkB sig inh: inconclusive; p53ts 32C kill: inconclusive; p53ts 39C tox: 12.6µM*; Imprint erasure: -21.1%[10.9 µM]

How did Cc1ccc2occ(CC(=O)N(Cc3ccc(Cl)cc3)Cc3ccco3)c2c1 do in these assays?
IkB sig inh: 2.6%; p53ts 32C kill: 0.2%; p53ts 39C tox: -4.7%; Imprint erasure: -12.5%[10.9 µM]

How did C=CCn1c(SCC(=O)NCC2CCCO2)nc2scc(-c3ccco3)c2c1=O (centres undefined) do in these assays?
IkB sig inh: 2.2%; p53ts 32C kill: 13.0%; p53ts 39C tox: -4.8%; Imprint erasure: -10.6%

How did O=C(CCS(=O)(=O)c1nc(-c2ccc3c(c2)OCO3)cc(C(F)(F)F)n1)Nc1ccc(Br)cc1 do in these assays?
IkB sig inh: inconclusive; p53ts 32C kill: inconclusive; p53ts 39C tox: 3.16µM*; Imprint erasure: -10.2%[10.9 µM]

Results for O=C(CSc1nc2c(c(=O)[nH]1)CCCC2)Nc1cccc(O)c1 ?
IkB sig inh: inconclusive; p53ts 32C kill: -14.2%; p53ts 39C tox: -9.1%; Imprint erasure: -13.1%[10.9 µM]

What do the screens show for `COc1ccc(CCNC(=O)C(C)n2nc(C)c3sc4ccccc4c3c2=O)c(OC)c1` (centres undefined)?
IkB sig inh: inconclusive; p53ts 32C kill: inconclusive; p53ts 39C tox: 12.6µM*; Imprint erasure: -21.4%[10.9 µM]

How did O=C(NCC1CCN(Cc2cccc(Cl)c2)CC1)Nc1ccc(F)c(Cl)c1 do in these assays?
IkB sig inh: inconclusive; p53ts 32C kill: 11.4%; p53ts 39C tox: inconclusive; Imprint erasure: -10.3%[10.9 µM]

Results for COc1cc(OC)cc(C(=O)Nc2cc(-c3nc4ccccc4s3)ccc2OC)c1 ?
IkB sig inh: 2.4%; p53ts 32C kill: -9.7%; p53ts 39C tox: -4.9%; Imprint erasure: 5.5%[10.9 µM]

How did Cc1ccc(-n2nc(-c3ccc(N)cc3)cc2N)cc1 do in these assays?
IkB sig inh: 2.4%; p53ts 32C kill: -5.5%; p53ts 39C tox: -14.1%; Imprint erasure: 0.2%

What do the screens show for `Cc1cccc(NC(c2cccc(Cl)c2)c2ccc3cccnc3c2O)n1` (centres undefined)?
IkB sig inh: inconclusive; p53ts 32C kill: -23.8%; p53ts 39C tox: 12.6µM*; Imprint erasure: -29.5%[10.9 µM]

What do the screens show for `C[N+](C)(C)CCC(=O)c1cccc2ccccc12`?
IkB sig inh: inconclusive; p53ts 32C kill: 12.6µM*; p53ts 39C tox: 15.8µM*; Imprint erasure: -29.4%

What do the screens show for `CCOC(=O)c1cnc(N(C)C)nc1SC(=N)N`?
IkB sig inh: -0.4%[11.4 µM]; p53ts 32C kill: -1.3%[9.22 µM]; p53ts 39C tox: 10.6%[9.22 µM]; Imprint erasure: -11.1%[10.9 µM]

Results for Cn1c(=O)c2[nH]c(COCc3nc4c([nH]3)c(=O)n(C)c(=O)n4C)nc2n(C)c1=O ?
IkB sig inh: 1.8%[11.4 µM]; p53ts 32C kill: 6.3%[9.22 µM]; p53ts 39C tox: 13.8%[9.22 µM]; Imprint erasure: 3.5%[10.9 µM]

Results for CN(C)c1ccc(-c2nc3ccccc3n2C)cc1 ?
IkB sig inh: inconclusive; p53ts 32C kill: 1.58µM*; p53ts 39C tox: 0.794µM*; Imprint erasure: -91.9%

How did COC(=O)Cc1ccc(NC(=O)c2ccc(Br)o2)cc1 do in these assays?
IkB sig inh: -0.5%; p53ts 32C kill: -28.3%; p53ts 39C tox: inconclusive; Imprint erasure: -74.8%

Results for Cc1cccc(C(=O)N2c3ncnn3C3(CCCCC3)[C@@H]3CCCC[C@@H]32)c1 ?
IkB sig inh: -0.8%; p53ts 32C kill: -3.7%; p53ts 39C tox: 12.6µM*; Imprint erasure: -8.8%[10.9 µM]

Results for c1ccc(-c2noc(-c3ccco3)n2)nc1 ?
IkB sig inh: inconclusive; p53ts 32C kill: -29.6%; p53ts 39C tox: inconclusive; Imprint erasure: -91.5%

How did NC(=O)C1CCN(C(=O)c2ccc(NC(=O)c3nsc4ccccc34)cc2)CC1 do in these assays?
IkB sig inh: inconclusive; p53ts 32C kill: 2µM*; p53ts 39C tox: 2.51µM*; Imprint erasure: -32.5%[10.9 µM]

Results for COc1cccc(N2CCN(C(=O)CCCn3c(=O)[nH]c4ccc(Br)cc4c3=O)CC2)c1 ?
IkB sig inh: inconclusive; p53ts 32C kill: 12.6µM*; p53ts 39C tox: -17.0%; Imprint erasure: -14.1%[10.9 µM]

Results for O=C(Nc1ccc2nc(SCC(=O)N3CCc4ccccc43)sc2c1)c1cccc(F)c1 ?
IkB sig inh: -0.1%; p53ts 32C kill: 3.2%; p53ts 39C tox: -20.4%; Imprint erasure: -18.2%[10.9 µM]

What do the screens show for `CS(=O)(=O)c1ccc2nc(NC(=O)c3cccs3)sc2c1`?
IkB sig inh: inconclusive; p53ts 32C kill: 2.51µM*; p53ts 39C tox: 2.51µM*; Imprint erasure: -87.1%

How did COc1ccc(Nc2cc(C(=O)NCCCN3CCN(c4ccc(OC)cc4)CC3)c3ccccc3n2)cc1 do in these assays?
IkB sig inh: inconclusive; p53ts 32C kill: inconclusive; p53ts 39C tox: 12.6µM*; Imprint erasure: -19.6%[10.9 µM]

Results for Cc1oc2c(c1C(=O)Nc1ccccc1Br)C1=NCCN1C=N2 ?
IkB sig inh: -1.8%; p53ts 32C kill: 1.6%; p53ts 39C tox: -3.4%; Imprint erasure: -1.4%[10.9 µM]

What do the screens show for `Cc1cc(C)c(NC(=O)Cn2c(=O)n(Cc3ccc(C(=O)NCc4ccco4)cc3)c(=O)c3sccc32)c(C)c1`?
IkB sig inh: inconclusive; p53ts 32C kill: inconclusive; p53ts 39C tox: 25.1µM*; Imprint erasure: 8.2%[10.9 µM]

How did Cc1ccc(C(=O)Nc2nc3ccc(S(C)(=O)=O)cc3s2)s1 do in these assays?
IkB sig inh: -2.0%; p53ts 32C kill: 10µM*; p53ts 39C tox: 12.6µM*; Imprint erasure: -71.2%
